Compound activity as filed in PubChem.
A selection: hits, their analogues and other compounds. The true share with any hit is near 3%.
Tau FP inhib = blocks human tau fibril formation measured by polarization; P10636; K18 P301L tau heparin fibrillization, Alexa594 FP, 6 h; Potency, µM (series often up to 57.7 µM), inactives show top-dose activity, negative = inhibition, actives largely listed as inhibitors; 0.39% of 280,000 active; also: potency is read from the fitted curve at half-maximal effect; nearly all actives have a fitted effect of over 55% in size
Target sequence (P10636 561-689 P618L limits assumed): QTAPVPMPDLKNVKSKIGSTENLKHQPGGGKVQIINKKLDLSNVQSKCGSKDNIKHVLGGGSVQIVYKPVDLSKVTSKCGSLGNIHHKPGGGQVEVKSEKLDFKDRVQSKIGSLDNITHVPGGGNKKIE
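Recombinant K18 P301L […], labeled with Alexa 594 at 0.24 uM over 15 uM unlabeled; heparin inducer 20 uM final; 37 C, 6 hr; FP endpoint.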
KDM4E inh = blocks human JMJD2E demethylase activity. Potency, µM (top dose mostly 57.1 µM), for the others: at the top dose activity change, negative = inhibition, hits mostly inhibitors. 1.6% of 230,000 active. AID 2147. JMJD2E catalytic domain, FDH-coupled NADH fluorescence (FDH is formaldehyde dehydrogenase);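 also: potency is read from the fitted curve at half-maximal effect; 0% = wells with enzyme and -100% = buffer wells without enzyme; nearly all actives have a fitted effect of over 50% in size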
Target sequence (B2RXH2 1-337 limits assumed): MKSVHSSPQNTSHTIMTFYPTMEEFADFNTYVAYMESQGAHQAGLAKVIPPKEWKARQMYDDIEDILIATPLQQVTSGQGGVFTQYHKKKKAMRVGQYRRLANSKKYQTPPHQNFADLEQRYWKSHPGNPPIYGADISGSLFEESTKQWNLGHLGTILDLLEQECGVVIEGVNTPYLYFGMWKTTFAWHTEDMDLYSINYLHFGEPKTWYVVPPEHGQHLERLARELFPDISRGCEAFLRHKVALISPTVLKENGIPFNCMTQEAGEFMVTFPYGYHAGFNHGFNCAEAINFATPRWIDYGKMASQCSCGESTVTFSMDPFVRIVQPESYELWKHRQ
FBPA coupling cs = inhibits coupling enzyme system, counter-screen for aldolase hits | activity change, negative = inhibition, % at 58.2 µM, hits read low | 0.67% of 290,000 active | coupling enzyme system counterscreen, AmpLite Red fluorescence; in the data active = activity change below about -30%
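Final compound at 57.5 uM, incubated 10 min at RT with coupling enzyme reagent (glyceraldehyde-3-phosphate), then 20 min with substrate and AmpLite Red detection. Fluorescence read at 525/598 nm; tests interference with the coupling assay, not aldolase inhibition.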
Tau ThT inhib = tau fibrillization inhibition (ThT binding). P10636. recombinant tau K18 P301L, heparin-induced fibrillization, ThT fluorescence. Potency, µM (series often up to 57.4 µM), inactives show top-dose activity, negative = inhibition, hits mostly inhibitors. 2.1% of 270,000 active; also: potency is read from the fitted curve at half-maximal effect; nearly all actives have a fitted effect of over 55% in size
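Heparin-induced fibrillization of the P301L-mutant K18 repeat-domain fragment of human tau was followed by ThT binding in quantitative high-throughput format.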
Tau fluor cs = counter-screen for tau fibril formation inhibitors. tau K18 P301L (four-repeat tau fragment) Alexa594 fluorescence, heparin fibrillization. 0.93% of 280,000 active. Potency, µM (doses to about 57.7 µM), without a hit: at the top dose activity change, negative = decrease. AID 1463; also: potency is read from the fitted curve at half-maximal effect; nearly all actives have a fitted effect of over 55% in size
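Human K18 P301L tau (15 uM unlabeled plus 0.24 uM Alexa 594-labeled, final) in 100 mM sodium acetate pH 7 was mixed with compound and 20 uM heparin and incubated 6 hr at 37 C.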
* = called active by the depositor; ? = inconclusive; . = no result shown; [ ] = another dose, or the depositor's remark. Unless noted, calls follow the shape of the dose curve; as a rule, active = well fitted curve in the direction sought with a large enough effect; inconclusive = small, poorly fitted or top-dose-only effect, or another doubt; inactive = no such curve, though single readings can be large; an effect the other way counts as inactive or inconclusive. Unless noted, % is scaled to controls: 0 for no effect and ±100 for the full control effect.

SMILES	Tau FP inhib	KDM4E inh	FBPA coupling cs	Tau ThT inhib	Tau fluor cs
COc1cccc(NC2=C(NCCO)C(=O)c3ccccc3C2=O)c1	.	.	-30*	.	.
Cc1c(C)c2c(c(C)c1O)CC[C@@](C)(C(=O)O)O2	.	-29%[25.5 µM]	-34*	.	.
CCCN(CCC(=O)Nc1cc(OC)cc(OC)c1)CC1CC1	11%	?	-36*	-11%	-8%
Cc1c(NC(=S)N/N=C/c2cc([N+](=O)[O-])ccc2O)c(=O)n(-c2ccccc2)n1C	-1%	8.9µM*	9	32µM*	-26%
CC1=C(C)/C(=N\OS(=O)(=O)c2ccccc2)C=CC1=O	16µM*	7%	-77*	13µM*	?
Cc1cc(-c2csc(N)n2)c(C)n1C	?	-16%	-30	32µM*	?
COc1ccc2c(c1)NC1(O)c3ccccc3C(=O)C21O (stereo unspecified)	3%	-2%	2	-10%	-2%
CC1(C)CC(Nc2ccc(Nc3ccccc3)cc2)CC(C)(C)N1	?	8%	-12	?	28µM*[quencher]
CNC(=O)C1CCC(Cn2c(=O)c3sccc3n(CC(=O)NCc3ccccc3)c2=O)CC1 (stereo unspecified)	0%	.	.	5%	6%
COC(=O)c1c(-c2cccs2)csc1NC(=O)c1ccc(OC)c(OC)c1	?	.	.	?	-20%
COC(=O)c1ccc(OC(=O)CS(=O)c2ccccc2[N+](=O)[O-])cc1 (stereo unspecified)	-17%	6%	0	?	?
Oc1ccc(Br)cc1-c1cc(-c2ccc(Cl)cc2)n[nH]1	?	-1%	0	?	?
CCCCOC(=O)c1ccc(NC(=O)/C=C/c2cccs2)cc1	14µM*	?	4	14%	?
COc1ccccc1/C=N/NC(=O)CO	-5%	-25%	-2	-12%	-9%
S=C(Nc1ccc2cn[nH]c2c1)Nc1ccc(Cl)cc1Cl	-13%	?	-10	16µM*	?
O=[N+]([O-])c1ccccc1N/N=C/c1cccc(O)c1O	6%	-2%	-1	?	-16%
Cc1cccc(-n2ncc3c(Nc4ccc(C)c(Cl)c4)ncnc32)c1	8.9µM*	.	.	11%	?
CC1=C(C(=O)Nc2ccc(C)cc2)C(c2ccc(Cl)cc2)n2nnnc2N1 (stereo unspecified)	?	.	.	6%	-17%
COc1ccc(NC(=O)CC2Nc3ccccc3NC2=O)cc1 (stereo unspecified)	1%	.	.	-14%	-9%
FC(F)(F)c1cccc(-c2nc3nc(Cl)c(Cl)nc3[nH]2)c1	2%	?	-36*	-11%	-3%
Cc1ccc(NC(=O)CSc2nc3ccc(Br)cc3[nH]2)c(C)c1	22µM*	.	.	9%	?
Cc1c(NC2=C(Cl)C(=O)N(c3ccccc3)C2=O)c(=O)n(-c2ccccc2)n1C	?	-16%	-26	?	-18%
CSc1nc(C)c(Oc2ccccc2)c(=O)n1C	-1%	4%	6	-2%	3%
COc1ccc(-n2cc(C(=O)NCCc3ccc(C)cc3)c3ccccc3c2=O)cc1	?	.	.	?	-23%
C=CCn1c(O)c(CN2CCCCC2)c(C)c(C#N)c1=O	?	?	-33*	25µM*	-25%
SMILES	Tau FP inhib	KDM4E inh	FBPA coupling cs	Tau ThT inhib	Tau fluor cs
COc1ccc(/C=C/C(=O)CC(=O)/C=C/c2cccc(O)c2OC)cc1O	-9%	.	-2	1.3µM*	8.9µM*[quencher]
Cc1ccc(C(=O)c2ccc([N+](=O)[O-])cc2)cc1C	14%	-4%	0	?	-25%
CCCN(CCC)c1nn2c(=O)c(C(=O)NCc3cccc(OC)c3)cnc2s1	6%	.	.	-4%	-6%
COc1ccc(Cc2c(C)nn(-c3nc(C)c(C(=O)Nc4cccc(C(C)=O)c4)s3)c2C)cc1	-10%	.	.	-15%	-18%
CCOC(=O)C1=C(C)NC(=O)C1CC(=O)Nc1ccccc1 (stereo unspecified)	2%	-10%	-42*	6%	0%
CCCN(C(=O)COc1cc(=O)n(CC)c2ccccc12)c1ccc(C(C)C)cc1	2%	.	.	?	-16%
COc1cc([N+](=O)[O-])cc(/C=N/NC(=O)c2cc(C)nc3ccccc23)c1O	-8%	25µM*	-1	14µM*	-22%
Cc1ccc(-c2[nH]c(-c3ccc(C(=O)O)cc3)nc2-c2ccccc2)cc1	7%	?	3	-18%	-18%
COc1ccc2nc(N3CCCCC3)c(C#N)cc2c1	4%	?	-33*	-7%	-18%
CCCCOc1ccc(CNC(=O)CCCN2C(=O)CSc3c2c(C)nn3-c2ccccc2)cc1	2%	.	.	?	-19%
Cc1ccc(/C=c2\s/c(=C(/C#N)C(=O)N3CCCC3)n(Cc3ccco3)c2=O)s1	-12%	-5%	-3	16µM*	?
O=C(NCCS(=O)(=O)N1CCN(c2ccc(F)cc2)CC1)c1cccc(C(F)(F)F)c1	7%	.	.	14%	-11%
CN(C)NC(=S)Nc1ccc2nc(-c3ccccn3)c(-c3ccccn3)nc2c1	?	?	-17	?	-19%
CC1=CC2=C(OC1N(C)C)c1cccc3cccc(c13)C2=O (stereo unspecified)	?	20µM*	-28	20µM*	-29%
O=[N+]([O-])c1ccc(/C=N/Nc2nc(N3CCCC3)nc(N3CCCC3)n2)o1	-6%	?	-6	18µM*	-21%
CN1/C(=C/C(=S)NC(=O)C2(C)CC2(Cl)Cl)C(C)(C)c2ccccc21 (stereo unspecified)	-10%	-3%	0	13µM*	-18%
O=C(N/N=C/c1ccc(O)c([N+](=O)[O-])c1)C1CC1(c1ccccc1)c1ccccc1 (stereo unspecified)	7%	?	4	14µM*	?
O=C(CCC(=O)Nc1cccc(Cl)c1)N/N=C/c1cc([N+](=O)[O-])ccc1O	-2%	18µM*	0	?	?
COc1cccc(NC(=O)c2cc3c(-c4ccc(Cl)cc4)nn(C)c3s2)c1	16µM*	.	.	1%	?
C=C1C(=O)O[C@@H]2C[C@@H](C)[C@@H]3C=CC(=O)[C@@]3(C)[C@@H](OC(C)=O)[C@H]12	?	1%	3	4µM*	-20%
COc1ccc([C@@H]2CC(=O)c3c(O)cc(O[C@@H]4O[C@H](CO)[C@@H](O)[C@H](O)[C@H]4OC4O[C@@H](C)[C@H](O)[C@@H](O)[C@H]4O)cc3O2)cc1O (stereo partly specified)	.	.	1	.	.
Cc1ccccc1NC(=O)C1CCN(C(=O)c2cnn(-c3ccccc3)c2-n2cccc2)CC1	-4%	.	.	-8%	-9%
C/C(=N/NC(=O)c1ccccn1)c1ccc(O)cc1	-2%	-10%	3	?	-9%
COc1ccc2nc(NC(=O)Nc3cccc4ccccc34)sc2c1	-11%	?	-9	-15%	?
CCCSC1=N/C(=C\c2ccc([N+](=O)[O-])o2)C(=O)S1	?	?	-7	13µM*	?
COc1ccc(OC)c(C2CC(=O)N3CN(c4ccc(C)c(Cl)c4)CSC3=C2C#N)c1 (stereo unspecified)	?	?	-13	28µM*	-28%
